The structures appear in SMILES notation. Hit rate of the full screen: of about 370,000 compounds, about 3,700 (1%) were called active. Only a selection was taken, and actives are over-represented in it overall. A number with no mark means an inactive call.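 Rule for the calls: active = activation above the mean over all tested compounds plus 3 SD (cut at about 0.9% in these data); inactive = the rest.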

In the assay the test system is Nuclear hormone receptor DAF-12 (Strongyloides stercoralis). The experiment in a line: ssDAF-12 driven luciferase reporter activation – cell-based, luminescence, HEK293, GRIP1 co-expression, lit1-tk-luc, primary screen (AID 652126).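 Note: 0% = DMSO-only wells and 100% = 3 µM delta7-dafachronic acid wells.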 Particulars: HEK293 ssDAF-12/GRIP1 lit1-tk-luc reporter, at 6.8 µM, hits give high values, % of 3 µM dafachronic acid response.
As to `C=CCn1c(SCC(=O)Nc2ccc(NC(C)=O)cc2)nc2sc(C)c(C)c2c1=O`, the activation is -1.09%.

Consider `O=C(NC1CCCCN(Cc2ccc(Cl)cc2)C1=O)c1ccc(Br)cc1` (stereo unspecified), for which the activation was -1.36%.

In the case of `COC1=C[C@H](C(=O)NCCNC(C)=O)[C@H](C)[C@@H](c2ccccc2)CC1=O`, the activation was -1.26%.

In the case of `COc1ccc(C(C(=O)NCc2ccccc2)n2c(=O)c(-c3ccccc3)nc3ccccc32)cc1` (stereo unspecified), the activation was -0.84%.

Consider `CC1CCN(c2ccc(C(=O)O)cc2NS(=O)(=O)c2ccc(Br)s2)CC1`, for which the activation is -1.7%.

With `N#Cc1ccccc1OC[C@@H](O)CN1CCC(C(O)(c2ccccc2)c2ccccc2)CC1`, the activation was -0.74%.

On to `CN(C)c1cc(N)c2ccccc2n1` (tested in a mixture with another compound), for which the activation was -0.25%.

Consider `c1coc(CCNc2ncnc3ccc(-c4ccc5c(c4)OCO5)cc23)c1`, for which the activation is -0.09%.

Take `COc1ccc(C2Nc3ccccc3C(=O)N2Cc2cccs2)cc1COc1c(C)cccc1C` (stereo unspecified): the activation is -0.82%.

As to `CC(NC(=O)COC(=O)c1ccc2ccccc2n1)c1ccccc1` (stereo unspecified), the activation is -0.49%.

As for `O=c1[nH]c(CCl)nc2cc(-c3ccc(Cl)cc3)sc12`, the activation is 1.53% (active).

With `N#CCC[C@H]1CC[C@]2(CCCN(Cc3ccc(Cl)cc3)C2)O1`, the activation was -1.32%.

`O=C(CSc1nnc(-c2cccc(Cl)c2)n1Cc1ccco1)Nc1ccc(OCc2ccccc2)cc1`: the activation was -1.14%.

For `O=C(Nc1nc2ccc(Cl)cc2s1)c1cc(-c2ccc(Cl)cc2)nc2ccccc12`, the activation was 0.48%.

On to `COc1ccc(CC(=O)NCc2nnc(SCC(=O)Nc3ncc(C)s3)n2C)cc1`, for which the activation was -1.52%.

`O=S(=O)(c1ccc(Br)cc1)c1nc(-c2ccccc2)oc1N1CCOCC1`: the activation was -0.79%.

As for `Cc1nn(CCOc2ccccc2)c(=O)n1-c1ccccc1F`, the activation is 1.79% (active).

For the compound `C=CCN1C(=O)[C@H](CC(=O)NCCCN2CCCC2=O)[C@@]2(C(=O)OCC)CCCC=C12`, the activation was -0.32%.

On to `Cc1ccc(-c2nnc(SCC(=O)Nc3ccc(Oc4ccccc4)cc3)n2Cc2ccco2)cc1`, for which the activation was -1.75%.

In the case of `O=C(COc1ccc(-c2ccccc2)cc1)NN=C1CCCC1`, the activation was -1.61%.

As for `COC(=O)C[C@@H]1CC[C@@H]2[C@H](COc3ccc(NC(=O)c4cccc(F)c4)cc3C(=O)N2C)O1`, the activation was -1.32%.

`Cc1cccc(S(=O)(=O)N2CN(CC3CCCO3)c3nc4ccccc4nc32)c1` (stereo unspecified): the activation is -0.43%.

As to `CCCS(=O)(=O)Nc1c(C(=O)O)[nH]c2ccccc12`, the activation was 0.51%.

In the case of `O=C(Nc1ccc(Cl)cc1)Nc1ccc(Oc2cccnc2)nc1`, the activation was -1.82%.

Take `Cc1ccc(OCc2nnc(SC/C=C/c3ccccc3)n2Cc2ccco2)cc1`: the activation is -1.7%.

Take `COC(=O)Cc1cc(=O)oc2c(C)c(O)ccc12`: the activation is -1%.

Turning to `NC(=O)C1(N2CCCCC2)CCN(C(=O)c2ccc(C#Cc3ccccc3)o2)CC1`, the activation is -1.3%.

For the compound `NC(=O)c1c(Nc2nc3c(F)cccc3s2)sc2c1CCCC2`, the activation is 1.29% (active).

As for `O=C(c1ccccc1)c1ccc(-c2ccccc2C(=O)NC2CCCCN(Cc3ccc(Cl)cc3)C2=O)cc1` (stereo unspecified), the activation is -0.93%.

Turning to `CC(=O)O[C@@]1(C(C)=O)CCC2[C@H]3C=C(C)C4=CC(=O)CC[C@@]4(C)C3CC[C@]21C` (stereo partly specified), the activation is -1.19%.

As for `COc1ccc(-c2cc(C(=O)NC(C(=O)O)C(C)C)c(C)o2)cc1OC` (stereo unspecified), the activation was -0.63%.

As for `CCOC(=O)[C@]12CCCC=C1N(Cc1ccc(OC)cc1)C(=O)[C@@H]2CC(=O)NCc1cccs1`, the activation was -1.35%.

As for `CCOC(=O)c1ccccc1NC(=O)c1c(N)n(C)c(=O)[nH]c1=O`, the activation was -0.82%.

For `Cc1ccc(C)c(NC(=O)CCS(=O)(=O)c2ccccc2)c1`, the activation was -0.72%.

Consider `Cc1ccc(Cn2cc(CN3[C@@H](C)COc4cc(Br)ccc4S3(=O)=O)nn2)cc1`, for which the activation was -1.02%.

For the compound `Cc1nn(-c2ccc([N+](=O)[O-])cc2)c(N)c1-c1ccccc1`, the activation was 0.95% (active).

For the compound `C=CCN1[C@@H](Cc2ccccc2)COc2cccc(N3CCSCC3)c2S1(=O)=O`, the activation is -1.93%.

As to `CN1C(=O)/C(=N/OC(=O)c2ccccc2Br)c2ccccc21`, the activation is -1%.

Consider `O=C(O)c1cccc(N=NN2CCCCCC2)c1`, for which the activation was 1.23% (active).

For `O=C(NC(=O)c1ccccc1)Nc1ccccc1O`, the activation was 2.39% (active).

Consider `CC(=O)N1CCc2cc(S(=O)(=O)NCCC(=O)N3CCCC3)ccc21`, for which the activation was -0.66%.

On to `Cc1ccc(C)c(-n2c(SCC(=O)O)nc3sc4c(c3c2=O)CCCC4)c1`, for which the activation was -1.01%.

Turning to `Cc1ccc2nc(SCc3nnc(-c4ccccc4[N+](=O)[O-])o3)c(C#N)cc2c1`, the activation was -1.27%.

Take `c1ccc(-c2cc(-c3ccccc3)[nH]n2)cc1`: the activation is 2.27% (active).

Regarding `COc1ccc(Cn2cc(CN3[C@@H](CC(C)C)COc4cc(Br)ccc4S3(=O)=O)nn2)cc1`, the activation is -0.66%.

As to `COc1ccc(Nc2ccc3ccccc3c2)cc1`, the activation is 2.46% (active).

Regarding `Cc1ccc(NC(=O)c2cc(C)nn2-c2ccccc2)c(C)c1`, the activation is -1.78%.

With `Cc1ccc(-c2nc3c(C)cc(Br)cn3c2Cc2ccccc2)cc1`, the activation is -0.47%.

In the case of `COC(=O)C[C@@H]1CC[C@H]2[C@@H](COc3ccc(NS(=O)(=O)CC(F)(F)F)cc3C(=O)N2C)O1`, the activation was -1.22%.

`CC(OC(=O)c1cc2ccccc2o1)C(=O)Nc1ccc(N2CCOCC2)cc1` (stereo unspecified): the activation was -1.36%.

Regarding `Cc1ccc(SCCSc2ncccn2)cc1`, the activation was 0.96% (active).

Consider `Fc1ccc2nc(Nc3nc4c(s3)CCCC4)sc2c1`, for which the activation was 1.92% (active).

`Cc1cccc(C2c3[nH]c4ccccc4c3CCN2C(=O)c2cc(-c3cccn3C)n[nH]2)n1` (stereo unspecified): the activation was -0.27%.

Consider `Cc1cccc(NC(=O)c2ccc3ccccc3n2)n1`, for which the activation is 1.11% (active).

Consider `CCc1ccccc1NC(=O)CSc1nnc(-c2cccs2)o1`, for which the activation was -1.52%.

Turning to `CN(CCc1ccccc1)C(=O)Cn1nc(-c2ccccc2)ccc1=O`, the activation is -0.4%.

With `COc1ccc2c(C(C)c3ccc(N)cc3)cn(C)c2c1` (stereo unspecified), the activation is -0.41%.

As for `Cc1ccnc(Nc2nc3ccccc3s2)n1`, the activation is 1.25% (active).

As for `Nc1ccccc1/C=N\N=C/c1ccccc1N`, the activation is 1.95% (active).

Consider `COc1ccccc1Cc1c(-c2ccc(Cl)cc2)nc2c3ccccc3ccn12`, for which the activation is 0.62%.

Turning to `Nc1nonc1C(=O)NCCc1ccccc1`, the activation was -1.42%.

(Values after PubChem BioAssay AID652126 (The Scripps Research Institute Molecular Screening Center, 2013).)
